Data reported in PubChem BioAssay AID2061321 (National Center for Advancing Translational Sciences (NCATS), 2025).
Results filed as inconclusive are left out. The source made the active and inactive calls. The call rests on the fitted dose curve; in most records, active means well fitted inhibition curve with a large enough effect; inconclusive means small, poorly fitted or top-dose-only effect; inactive means flat fitted curve, though single readings scatter. Non-standard residues stand in square brackets, D forms with d. Residues, ends and D or L forms follow the SMILES beside them. *: point of attachment. Dolaproine = CO[C@@H]([C@@H]1CCCN1)[C@@H](C)C(=O)O; Dil = CC[C@H](C)[C@H](NC)[C@@H](CC(=O)O)OC; NMe2Val = CC(C)[C@@H](C(=O)*)N(C)C

experiment: Identification of antibody-drug conjugate (ADC) payloads which are substrates of ATP-binding cassette drug efflux transporters: ABCG2-H460 cell line; settings: H460 MX20 (ABCG2) viability, CellTiter-Glo, 48 h
Source text: Antibody-drug conjugates (ADCs) feature an antibody recognizing a specific protein joined to a potent toxic payload. Numerous antibody-drug conjugates have received FDA approval; however, clinical resistance arises. Resistance mechanisms include decreased expression or mutation of the antibody target, impaired payload release, or increased expression of ATP-binding cassette (ABC) efflux transporters associated with multidrug resistance. We therefore sought to characterize the interaction of ABC multidrug transporters with ADC payloads. We performed a high-throughput screen with 27 common ADC payloads using cells lines expressing ABC transporters P-glycoprotein (P-gp, encoded by ABCB1) or ABCG2 (encoded by ABCG2). Confirmatory assays were also performed using cells transfected to express P-gp, ABCG2, or MRP1 (encoded by ABCC1). Several commonly used ADC payloads were substrates of P-gp, including calicheamicin gamma1, monomethyl auristatin E, DM1, and DM4. All the pyrrolobenzodiazepines tested - SJG136, SGD-1882, SG2057, and SG3199 - were substrates of P-gp, ABCG2, and MRP1. […] These findings highlight the risk of transporter-mediated resistance with certain ADC payloads and underscore the importance of selecting payloads that evade ABC transporter recognition in future ADC development.
HEK-293 cells were transfected with empty vector (pcDNA) or vector containing the human ABCB1 (MDR-19), ABCG2 (R-5), or ABCC1 gene (MRP1) and were maintained in EMEM with 2 mg/mL G418 added to maintain transporter expression. The HeLa derivative KB-3-1 and the P-gp overexpressing KB-8-5-11 subline were maintained in DMEM; KB-8-5-11 additionally received 100 ng/mL colchicine. H460 parental cells were obtained from the Division of Cancer Treatment and Diagnosis Tumor Repository, National Cancer Institute at Frederick, MD and were cultured in RPMI. The ABCG2 expressing subline H460 MX20 was generated by selecting H460 cells in 20 nM mitoxantrone. Media in all cases was supplemented with 10% FBS and 1% penicillin-streptomycin. We explored 27 common ADC payloads, in two orthogonal, paired cell line sets-a drug selected and transfected set for each transporter--to identify substrates of the ABC transporters P-gp and ABCG2. Compounds were sourced from Levena Biopharma (San Diego, CA), Selleck Chem (Houston, TX), ChemieTek (Indianapolis, IN), or Microsource Discovery Systems (Gaylordsville, CT). Screening was performed as previously described. Briefly, cells were plated at a density of 500 cells/well in 1536 well plates with compounds added using a 1536-head pin tool (Kalypsys, San Diego CA). Cells were incubated with cytotoxic drugs and processed with CellTiter Glo reagent (Promega, Madison, WI) to determine viability after 48 hours. P-gp substrates were identified by comparing compound activity between paired sets of low-expressing (sensitive) and over-expressing (resistant) cell lines.

| SMILES | Potency |
| --- | --- |
| CC[C@H](C)[C@@H]([C@@H](CC(=O)N1CCC[C@H]1[C@H](OC)[C@@H](C)C(=O)N[C@@H](Cc1ccccc1)C(=O)O)OC)N(C)C(=O)[C@@H](NC(=O)[C@H](C(C)C)N(C)C)C(C)C (NMe2Val-V[Dil][Dolaproine]F-OH) | 42.3 nM (active) |
| CC[C@H](C)[C@@H]1NC(=O)CNC(=O)[C@H]2Cc3c([nH]c4cc(O)ccc34)S(=O)C[C@H](NC(=O)CNC1=O)C(=O)N[C@@H](CC(N)=O)C(=O)N1C[C@H](O)C[C@H]1C(=O)N[C@@H]([C@@H](C)[C@@H](O)CO)C(=O)N2 (stereo partly specified) | 948 nM (active) |
| COc1cc2cc(C(=O)N3C[C@@H](CCl)c4c3cc(O)c3ccccc43)[nH]c2c(OC)c1OC | 1.1 nM (active) |
| CC[C@H](C)[C@@H]([C@@H](CC(=O)N1CCC[C@H]1[C@H](OC)[C@@H](C)C(=O)N[C@H](C)[C@@H](O)c1ccccc1)OC)N(C)C(=O)[C@@H](NC(=O)[C@H](C(C)C)N(C)C)C(C)C | 1.3 nM (active) |
| COc1cccc2c1C(=O)c1c(O)c3c(c(O)c1C2=O)C[C@@](O)(C(=O)CO)CC3OC1CC(N2CCOC(OC)C2)C(O)C(C)O1 (stereo partly specified) | 3 nM (active) |
| CC[C@@]1(O)C(=O)OCc2c1cc1n(c2=O)Cc2cc3ccccc3nc2-1 | 9.5 nM (active) |
